From ChEMBL document CHEMBL4513216, “Probing the Open Global Health Chemical Diversity Library for Multistage-Active Starting Points for Next-Generation Antimalarials” (ACS Infect Dis, 2020)
The campaign covered roughly 65,000 compounds. About 2,100 (3.2%) showed an effect of 50% or more. The median lay at about -52%. What follows is part of a selection rich in strong results, with near analogues and random picks from the rest.

Tested on: Plasmodium falciparum
Assay: Screen against P. falciparum Asexual Blood Stage (ABS), at 5uM
Assay type: functional, Dd2
Conditions: tested at 5 uM

Row | SMILES | INHIBITION
1 | CN(Cc1ccco1)[C@@H]1CN(Cc2cccnc2)[C@@H]2CCCO[C@H]12 | -40.9%
2 | Cc1ccc(N2CC[C@@H]3[C@@H]2CCN3Cc2ccsc2)nn1 | -103%
3 | FC(F)(F)c1cc(C2CCNCC2)nc(-c2ccsc2)n1 | 89.2%
4 | Cn1ncc2c(N3CCCN4CCC[C@H]4C3)nc(C(C)(C)C)nc21 | -68.8%
5 | CCN1CCN(C(=O)c2cn(Cc3ccccc3)c3ncccc23)CC1 | 20.5%
6 | Cc1cccc(CN2CC[C@@H]3[C@@H]2CCN3C(=O)c2cnoc2C)n1 | -26.9%
7 | CC[C@@H]1N(Cc2ccncc2)CCC[C@]12CCC(=O)N2CCOC | -38%
8 | O=S1(=O)CCC(n2cc(C3=CCN(CCn4cccc4)CC3)cn2)C1 (stereo unspecified) | -22.4%
9 | CCN1CCN(c2ccc(C(=O)NCCOC)cc2F)CC1 | -56%
10 | CC(C)N1CCC2(CC1)CC(NCc1ccccn1)c1ccccc1O2 (stereo unspecified) | 70.7%
11 | Cc1nc(CN2CCCC(CCc3ccc(F)c(F)c3)C2)c[nH]1 (stereo unspecified) | 81.9%
12 | O=C(c1ccc(-n2cccn2)nc1)N1CCC(c2ccc(O)cc2)CC1 | 75.1%
13 | CNC(=O)[C@H]1C[C@@H]2CN(Cc3c(C)noc3C)C[C@@H]2N1C(C)=O | -19.9%
14 | COCC(=O)NC(C)Cc1cccc(OC)c1 (stereo unspecified) | -118%
15 | Cc1cccc(CN2CC[C@H]3[C@@H]2CC(=O)N3CC2CC2)n1 | -122%
16 | Fc1cccc(F)c1Cn1c(C2CCNCC2)cc2cccnc21 | 80.6%
17 | COCCN1CCN(c2cccc(C)n2)Cc2ccc(C)nc21 | -14.7%
18 | CNc1nccnc1C1CCN(C(C)C)CC1 | 10.5%
19 | Cc1noc(C)c1CN1CCCC2(CCN(C(=O)C3CC3)C2)C1 (stereo unspecified) | 12.9%
20 | Cn1cc(CN2CCC[C@]3(C[C@@H](Oc4ccccn4)CO3)C2)cn1 | -29.6%
21 | CCn1ccnc1CN1CCCC(CO)(Cc2cccc(Cl)c2)C1 (stereo unspecified) | 76.8%
22 | CO[C@H]1CCN(C2CCOCC2)C[C@@H]1Cc1ccccc1 | 78.7%
23 | c1ccc(-c2ncc(CN3CCC4(CCNCC4)C3)cn2)cc1 | 10.6%
24 | CO[C@@H]1CCN(S(=O)(=O)N(C)C)[C@@H]2CN(Cc3ccncc3)C[C@@H]21 | -53.3%
25 | O[C@@]1(c2ccccn2)CC[C@H]2CN(Cc3cccc(Cl)c3Cl)C[C@H]21 | 39.6%
26 | NCC1(c2cccc(C(F)(F)F)c2)CCCCC1 | 2.74%

Row | SMILES | INHIBITION
27 | CN1CCC(N2CCOC3(CCCC3)C2)C1=O (stereo unspecified) | -26.7%
28 | Cc1ccc2c(c1)C(N(C)C)CC21CCN(CCO)CC1 (stereo unspecified) | 74.8%
29 | O=C(c1ccc(Cl)cc1-n1cnnn1)N1CCC2(CC1)OCCO2 | -52.7%
30 | CC1CCN(CC(=O)N(Cc2ccccc2)Cc2nccs2)C1=O (stereo unspecified) | -96.3%
31 | Cc1c(C(C)NC2CCN(C(C)C)CC2)cnn1-c1ccc(F)cc1F (stereo unspecified) | 79.9%
32 | CSc1ccc(CNC2CCN(CCc3ccncc3)CC2)cc1 | 93%
33 | CC1CCN(C[C@H]2CN3CC[C@H]2C[C@@H]3CNC(=O)c2ccco2)CC1 | -36.5%
34 | CCCN1CCN(C(=O)c2cncnc2C)[C@H]2CS(=O)(=O)C[C@H]21 | -87.7%
35 | CCOC(=O)[C@@H]1[C@@H](c2ccccc2)CN2CCN(C(=O)N(C)C)C[C@H]12 | -64%
36 | COc1cc(C2SCC(=O)Nc3[nH]ncc32)cc(OC)c1OC (stereo unspecified) | -200%
37 | O=C(Cc1cnccn1)N1C[C@@H]2CC[C@H]1CN(Cc1cscn1)C2 | -120%
38 | Cc1noc(C)c1CN1CCO[C@H]2CN(Cc3cncn3C)C[C@H]21 | -42.6%
39 | Cc1cccc(OC(C)C(=O)NCC2(N(C)C)CCCC2)c1 (stereo unspecified) | 81.4%
40 | CN(Cc1nc2ccsc2c(=O)[nH]1)C[C@@H]1CCCN2CCCC[C@H]12 | -20.7%
41 | CCCSCC(=O)N1C[C@@H]2CC[C@H]1CN(Cc1cccnc1)C2 | -60%
42 | Fc1cccnc1N1CCC2(CNCCC2(F)F)C1 (stereo unspecified) | 47.8%
43 | CC(C(=O)N1CCCC1)N1CCCN(C(=O)Oc2ccccc2)CC1 (stereo unspecified) | -54.8%
44 | CCc1ccc2nc(NCCCN(CCO)CCO)cc(C)c2c1 | 83.4%
45 | COCCn1cc(C(=O)NCCS(N)(=O)=O)c2ccccc21 | -110%
46 | Cc1ccc2c(n1)N(CCn1cccn1)CCN(CC1CC1)C2 | 77.6%
47 | c1cc(CO[C@@H]2CC[C@H]3[C@H]2OCCN3CC2CCOCC2)ccn1 | -52.1%
48 | CC(C)N1CCC2(CC1)NC(=O)c1cc(Br)ccc1-n1nnnc12 | -84.6%
49 | Fc1ccccc1-c1cc(N2[C@@H]3CC[C@H]2CNC3)n2nccc2n1 | -59%
50 | CCCN1CC[C@@H]2OC[C@H](C(=O)Nc3cccnc3)C[C@@H]2C1 | -131%
51 | CC1CN(Cc2ccccc2)CCCN1CCNS(C)(=O)=O (stereo unspecified) | 71.7%
52 | CN1CCN(Cc2ccccc2CNC(=O)c2ccc(Cl)cc2F)CC1 | 77.2%

Row | SMILES | INHIBITION
53 | O=C(Nc1cccnc1)[C@H]1CN(Cc2cccs2)C[C@H]2OCC[C@@H]12 | 2.31%
54 | CN1CCN(Cc2ccncc2)Cc2cccnc21 | -190%
55 | CCCS(=O)(=O)N1CCc2c(COCC)cncc2C1 | -24.8%
56 | COCCN1C[C@@H]2COC[C@@H](CC(=O)NCc3cccnc3)[C@@H]2C1 | -108%
57 | Cc1oncc1C(=O)N[C@@H]1CN(CC2CC2)C[C@@H]2CCCO[C@@H]21 | -164%
58 | OCCN1CCC(c2cncc(-c3cccc(Cl)c3)n2)CC1 | 71.1%
59 | Cc1ccc(CNC(C)c2cc(F)ccc2N2CCN(C)CC2)o1 (stereo unspecified) | 83.7%
60 | COCCN1CCOCC12CCN(C(=O)c1ccncc1)CC2 | -98.9%
61 | O=C1CCC2(CCCN(C(=O)c3ccco3)CC2)N1 (stereo unspecified) | 40.8%
62 | Cc1cccc(CN2C(=O)C[C@H]3[C@@H]2CCN3Cc2ccco2)n1 | 13.4%
63 | COc1cccc([C@@H]2CCN(Cc3cn(C)c4ccccc34)C[C@H]2O)c1 | 78%
64 | O=C1C[C@@H]2CC[C@H](CN1)N2C1CSCCSC1 | -45.6%
65 | CNC(=O)[C@@H]1C[C@H]2CN(C(=O)c3ccccn3)C[C@H]2N1C(C)C | -23%
66 | CCC(O)CN1CCN(C(=O)Cc2nc(-c3ccco3)oc2C)CC1 (stereo unspecified) | -62.9%
67 | CN1CCN(S(=O)(=O)c2ccc(Cl)c(Cl)c2)c2cnccc21 | 89.6%
68 | COc1ccc(CNC(C)Cn2cccn2)c(OC)c1OC (stereo unspecified) | -37.6%
69 | CN1CCC2(CC1)CN(Cc1ccc(C3CCCCO3)o1)CCCN2C (stereo unspecified) | 81.1%
70 | Cc1noc(C)c1CN1CCCC2(C1)CN(c1nncs1)CCO2 (stereo unspecified) | -18.9%
71 | Cc1nc(C)c(CC(=O)N2C[C@H]3CC[C@@H](C2)N(CC2CC2)C3)s1 | -79.3%
72 | Cn1ccnc1CNC1CCCOc2c1ccc1ccccc21 (stereo unspecified) | 77.2%
73 | Cc1nc(CC(=O)N2CCCC(N(C)Cc3ccccc3)C2)cs1 (stereo unspecified) | -55.85%
74 | c1cncc(CN2CCC3(CCCN(c4nncs4)C3)C2)c1 (stereo unspecified) | -82.9%
75 | c1cncc(O[C@@H]2CC[C@H]3[C@H]2OCCN3C2CCCC2)c1 | -118%
76 | CCC(CC)CN1CCC2(CCCN(c3ncccn3)C2)C1 (stereo unspecified) | 62.6%
77 | CC(Cn1cccn1)NCc1nc(-c2ccsc2)no1 (stereo unspecified) | -40%
78 | CN1CCN(Cc2cccc(C#N)c2)Cc2cccnc21 | -71%

Row | SMILES | INHIBITION
79 | C[C@@H]1CN(C2CCOC2)C[C@]12CCN(Cc1cccnc1)C2=O (stereo partly specified) | -45.9%
80 | CN(Cc1cc(C2CC2)on1)C(=O)CN1CC(c2ccccc2)CC1=O (stereo unspecified) | -67.9%
81 | FC(F)(F)c1nc(C2CCNCC2)no1 | -40.3%
82 | Cc1noc(C)c1CN1CCO[C@H]2CN(C3CCOCC3)C[C@H]21 | 3.95%
83 | c1cnnc(N2CCCC2CNc2ncnc3sccc23)c1 (stereo unspecified) | 82%
84 | Clc1ccc(-c2ccc(C3CNCCO3)nc2)cc1 (stereo unspecified) | 85.9%
85 | O=C(C1CCCCC1)N1C[C@H]2CNC[C@H]2C1 | 44.5%
86 | CCc1nc(CN2CCCN(C(=O)Cc3cccs3)CC2)cs1 | 3.65%
87 | COc1cc2nc(NCc3ccc(C)nc3)nc(N)c2cc1OC | 90.6%
88 | COCCNC(=O)C[C@@H]1COC[C@H]2CN(Cc3cccnc3)C[C@@H]12 | -103%
89 | CCc1nnc(CN(C)C(=O)CN2CC(c3ccccc3)CC2=O)o1 (stereo unspecified) | -112%
90 | CC(C)C[C@H](N)COc1cccc(F)c1Oc1ccccc1 | 70.9%
91 | Cc1ccc(C2(CN3CCN(Cc4cnc(C)n4C)CC3)CC2)cc1 | 95.4%
92 | Cc1cccc(CN2CC[C@@H]3[C@@H]2CCN3C(=O)Cc2ccsc2)n1 | -115%
93 | Cc1nc(CN2CC[C@H]3C[C@H](c4ccncn4)O[C@@H]3C2)cs1 | -62.5%
94 | Cc1nc(CC(=O)N2CCCC[C@H](N(C)C)C2)cs1 | -56.95%
95 | Cc1cc(NC(=O)NC2CCN(C(C)C)CC2)c2ncccc2c1 | 79.7%
96 | CC(O)CN1CCC(CNCc2cccc(OC(F)(F)F)c2)CC1 (stereo unspecified) | 80.1%
97 | COc1ccc(F)cc1C(=O)C1CCCN(Cc2cnc(C)s2)C1 (stereo unspecified) | -29%
98 | O=C1NC2(CCNCC2)CC1c1ccncc1 (stereo unspecified) | -134%
99 | CC(C)CCN1C[C@@H]2OCCN(c3ncc(F)cn3)[C@@H]2C1 | -2.26%
100 | COc1cc(CNCC(C)O)cc(Cl)c1OCc1ccc(C)cc1 (stereo unspecified) | 73.9%
101 | c1ccc(-c2nnc(CNC3CCCN(c4cccnn4)C3)o2)cc1 (stereo unspecified) | 75.8%
